Test results reported in the supplement of paper PMC10849652.
About 8,800 targets were measured; listed, in parts, are those with a hit and a random draw of the rest. About 0.5% of all pairs of compound and target were hits.

Legend:
Assay in all cases: log2 fold change, soluble protein after heating vs DMSO (PISA); higher = thermal stabilisation; K562 lysate, 10 uM; active = over 0.2 and 3.5 SD of the protein, either way, in both replicates (recomputed)
pictilisib = compound: CS(=O)(=O)N1CCN(Cc2cc3nc(-c4cccc5[nH]ncc45)nc(N4CCOCC4)c3s2)CC1 [pictilisib]
Outline: (§1)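 Following dounce homogenisation of K562 pellets in PBS pH 7.4 with 1 mM MgCl2, crude extract at 1 mg/mL protein was incubated for 30 min with 10 μM compound. Aliquots were then heated for 3 min over 48°C-58°C and pooled, NP-40 was added to 0.5% at 4°C, and soluble protein was recovered as the supernatant at 21,000xg for 90 min. Channel-sum-equalised TMTpro 16plex LC-MS/MS quantified this protein. Each value, from duplicates, is a log-two fold change in thermal stability relative to solvent controls.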

crizotinib = compound: C[C@@H](Oc1cc(-c2cnn(C3CCNCC3)c2)cnc1N)c1c(Cl)ccc(F)c1Cl [crizotinib]
Outline: as §1

[1] = compound: C[C@H](C1=CC=C(C=C1)C(=O)NC2=C3C=CNC3=NC=C2)N
Outline: as §1

duvelisib = compound: C[C@H](Nc1ncnc2nc[nH]c12)c1cc2cccc(Cl)c2c(=O)n1-c1ccccc1 [duvelisib]
Outline: as §1

gandotinib = compound: Cc1cc(Nc2cc(CN3CCOCC3)c3nc(C)c(Cc4ccc(Cl)cc4F)n3n2)n[nH]1 [gandotinib]
Outline: as §1

tozasertib = compound: Cc1cc(Nc2cc(N3CCN(C)CC3)nc(Sc3ccc(NC(=O)C4CC4)cc3)n2)n[nH]1 [tozasertib]
Outline: as §1

doramapimod = compound: Cc1ccc(-n2nc(C(C)(C)C)cc2NC(=O)Nc2ccc(OCCN3CCOCC3)c3ccccc23)cc1 [doramapimod]
Outline: as §1

bafetinib = compound: Cc1ccc(NC(=O)c2ccc(CN3CC[C@H](N(C)C)C3)c(C(F)(F)F)c2)cc1Nc1nccc(-c2cncnc2)n1 [bafetinib]
Outline: as §1

[2] = compound: Cc1cccc(CC(=O)N2CCc3c2ccc(-c2cn(C)c4ncnc(N)c24)c3F)n1
Outline: as §1

nilotinib = compound: Cc1cn(-c2cc(NC(=O)c3ccc(C)c(Nc4nccc(-c5cccnc5)n4)c3)cc(C(F)(F)F)c2)cn1 [nilotinib]
Outline: as §1

[3] = compound: Cc1nc(Nc2n[nH]c3c2CN(C(=O)N[C@H](CN(C)C)c2ccccc2)C3(C)C)c2sccc2n1
Outline: as §1

dasatinib = compound: Cc1nc(Nc2ncc(C(=O)Nc3c(C)cccc3Cl)s2)cc(N2CCN(CCO)CC2)n1 [dasatinib]
Outline: as §1

[4] = compound: Cc1ncc(-c2ccnc(Nc3ccc(S(C)(=O)=O)cc3)n2)n1C(C)C
Outline: as §1

[5] = compound: Cn1cc(-c2ccc3c(c2)CCN3C(=O)Cc2cccc(C(F)(F)F)c2)c2c(N)ncnc21
Outline: as §1

quisinostat = compound: Cn1cc(CNCC2CCN(c3ncc(C(=O)NO)cn3)CC2)c2ccccc21 [quisinostat]
Outline: as §1

tipifarnib = compound: Cn1cncc1[C@@](N)(c1ccc(Cl)cc1)c1ccc2c(c1)c(-c1cccc(Cl)c1)cc(=O)n2C [tipifarnib]
Outline: as §1

[6] = compound: NC(=O)Nc1cc(-c2cccc(F)c2)sc1C(=O)N[C@H]1CCCNC1
Outline: as §1

[7] = compound: NC1(c2ccc(-c3nc4ccn5c(=O)[nH]nc5c4cc3-c3ccccc3)cc2)CCC1
Outline: as §1

lapatinib = compound: CS(=O)(=O)CCNCc1ccc(-c2ccc3ncnc(Nc4ccc(OCc5cccc(F)c5)c(Cl)c4)c3c2)o1 [lapatinib]
Outline: as §1

[8] = compound: NC(=O)c1cnc(N[C@@H]2CCCC[C@@H]2N)nc1Nc1cccc(-n2nccn2)c1
Outline: as §1

Measured: log2 fold change

AVEN (UniProt Q9NQS1)
Chain of UniProt Q9NQS1 (Q9NQS1 whole entry, looked up): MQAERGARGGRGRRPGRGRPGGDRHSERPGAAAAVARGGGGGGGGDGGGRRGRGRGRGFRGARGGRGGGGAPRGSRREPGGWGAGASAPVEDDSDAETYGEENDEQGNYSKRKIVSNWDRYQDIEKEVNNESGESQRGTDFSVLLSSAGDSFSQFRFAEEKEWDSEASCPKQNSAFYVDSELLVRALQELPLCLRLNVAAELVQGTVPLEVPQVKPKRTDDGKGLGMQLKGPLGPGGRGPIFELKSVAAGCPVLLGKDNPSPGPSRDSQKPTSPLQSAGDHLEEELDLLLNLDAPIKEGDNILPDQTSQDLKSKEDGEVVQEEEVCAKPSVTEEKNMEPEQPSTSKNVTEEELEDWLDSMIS
inactive: pictilisib 0.022 | crizotinib -0.08 | [1] -0.462 | duvelisib 0.014 | gandotinib 0.262 | tozasertib 0.084 | doramapimod 0.068 | bafetinib -0.097 | [2] 0.338 | nilotinib -0.014 | [3] 0.068 | dasatinib 0.01 | [4] 0.025 | [5] -0.08 | quisinostat -0.042 | tipifarnib -0.188 | [6] 0.038 | [7] 0.154

CCND3 (UniProt P30281)
inactive: pictilisib -0.01 | crizotinib -0.083 | [1] -0.175 | duvelisib 0.015 | gandotinib -0.022 | tozasertib 0.073 | doramapimod 0.101 | bafetinib 0.003 | [2] 0.096 | nilotinib -0.061 | [3] -0.015 | dasatinib -0.08 | [4] 0.042 | [5] 0.137 | quisinostat -0.05 | tipifarnib -0.062 | [6] -0.003 | [7] -0.057

CDKL5 (UniProt O76039)
Chain of UniProt O76039 (O76039 whole entry, looked up): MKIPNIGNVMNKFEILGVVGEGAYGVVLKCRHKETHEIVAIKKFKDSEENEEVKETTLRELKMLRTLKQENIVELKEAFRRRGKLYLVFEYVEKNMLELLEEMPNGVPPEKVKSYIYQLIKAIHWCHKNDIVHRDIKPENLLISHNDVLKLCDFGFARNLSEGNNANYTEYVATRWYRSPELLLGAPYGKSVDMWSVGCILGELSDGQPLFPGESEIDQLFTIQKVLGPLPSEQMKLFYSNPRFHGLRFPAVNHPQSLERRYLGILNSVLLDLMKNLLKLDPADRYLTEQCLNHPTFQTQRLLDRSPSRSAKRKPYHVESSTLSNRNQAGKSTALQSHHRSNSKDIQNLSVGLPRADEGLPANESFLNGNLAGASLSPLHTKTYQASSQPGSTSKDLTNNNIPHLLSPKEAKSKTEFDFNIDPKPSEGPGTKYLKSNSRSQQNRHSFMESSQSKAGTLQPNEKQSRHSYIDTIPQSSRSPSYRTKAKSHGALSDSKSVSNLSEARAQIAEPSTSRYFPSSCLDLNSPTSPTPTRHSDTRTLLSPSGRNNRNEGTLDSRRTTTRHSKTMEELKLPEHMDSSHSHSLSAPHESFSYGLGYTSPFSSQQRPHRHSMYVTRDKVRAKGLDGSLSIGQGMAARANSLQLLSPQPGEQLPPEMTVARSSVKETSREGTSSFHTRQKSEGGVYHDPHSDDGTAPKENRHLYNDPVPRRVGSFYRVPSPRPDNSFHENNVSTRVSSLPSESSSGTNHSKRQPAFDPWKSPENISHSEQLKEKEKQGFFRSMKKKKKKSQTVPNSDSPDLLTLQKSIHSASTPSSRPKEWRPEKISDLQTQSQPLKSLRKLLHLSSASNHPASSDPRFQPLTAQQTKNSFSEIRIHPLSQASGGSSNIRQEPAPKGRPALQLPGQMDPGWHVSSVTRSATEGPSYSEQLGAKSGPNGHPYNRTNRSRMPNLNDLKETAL
inactive: lapatinib -0.207 | crizotinib -0.167 | [1] -0.128 | duvelisib 0.073 | gandotinib 0.537 | tozasertib 0.024 | doramapimod -0.057 | [2] -0.073 | dasatinib -0.095 | [5] 0.188 | quisinostat -0.283 | [6] -0.002 | [8] 0.069

CDC25A (UniProt P30304)
Chain of UniProt P30304 (P30304 whole entry, looked up): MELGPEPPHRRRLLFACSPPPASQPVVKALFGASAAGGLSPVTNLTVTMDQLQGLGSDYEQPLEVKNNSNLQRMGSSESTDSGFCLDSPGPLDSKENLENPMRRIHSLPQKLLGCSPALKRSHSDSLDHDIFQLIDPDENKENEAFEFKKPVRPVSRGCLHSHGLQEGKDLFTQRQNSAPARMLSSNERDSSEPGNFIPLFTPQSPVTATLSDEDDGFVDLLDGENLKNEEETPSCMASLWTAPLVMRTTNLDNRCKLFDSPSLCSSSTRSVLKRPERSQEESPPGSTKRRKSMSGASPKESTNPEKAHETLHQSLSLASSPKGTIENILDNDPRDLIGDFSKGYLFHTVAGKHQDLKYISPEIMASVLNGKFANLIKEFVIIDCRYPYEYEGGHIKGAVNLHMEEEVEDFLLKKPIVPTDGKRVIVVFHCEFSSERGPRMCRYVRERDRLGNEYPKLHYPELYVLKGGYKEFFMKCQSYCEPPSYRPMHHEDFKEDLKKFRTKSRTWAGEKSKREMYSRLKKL
inactive: lapatinib -0.016 | duvelisib -0.014 | doramapimod 0.114 | nilotinib 0.013 | [3] -0.01 | dasatinib -0.035 | [4] -0.021 | [5] 0.024 | quisinostat 0.006 | tipifarnib 0.011 | [6] 0.017 | [8] 0.016 | [7] 0.025

CDK5RAP1 (UniProt Q96SZ6)
inactive: pictilisib 0.184 | crizotinib -0.027 | [1] 0.051 | duvelisib -0.044 | gandotinib 0.071 | tozasertib 0.015 | doramapimod 0 | bafetinib 0.018 | [2] -0.009 | nilotinib -0.007 | [3] 0.002 | dasatinib 0.037 | [4] 0.019 | [5] 0.011 | quisinostat 0.049 | tipifarnib -0.002 | [6] -0.004 | [7] -0.013

CASC1 (UniProt Q6TDU7)
Chain of UniProt Q6TDU7 (Q6TDU7 whole entry, looked up): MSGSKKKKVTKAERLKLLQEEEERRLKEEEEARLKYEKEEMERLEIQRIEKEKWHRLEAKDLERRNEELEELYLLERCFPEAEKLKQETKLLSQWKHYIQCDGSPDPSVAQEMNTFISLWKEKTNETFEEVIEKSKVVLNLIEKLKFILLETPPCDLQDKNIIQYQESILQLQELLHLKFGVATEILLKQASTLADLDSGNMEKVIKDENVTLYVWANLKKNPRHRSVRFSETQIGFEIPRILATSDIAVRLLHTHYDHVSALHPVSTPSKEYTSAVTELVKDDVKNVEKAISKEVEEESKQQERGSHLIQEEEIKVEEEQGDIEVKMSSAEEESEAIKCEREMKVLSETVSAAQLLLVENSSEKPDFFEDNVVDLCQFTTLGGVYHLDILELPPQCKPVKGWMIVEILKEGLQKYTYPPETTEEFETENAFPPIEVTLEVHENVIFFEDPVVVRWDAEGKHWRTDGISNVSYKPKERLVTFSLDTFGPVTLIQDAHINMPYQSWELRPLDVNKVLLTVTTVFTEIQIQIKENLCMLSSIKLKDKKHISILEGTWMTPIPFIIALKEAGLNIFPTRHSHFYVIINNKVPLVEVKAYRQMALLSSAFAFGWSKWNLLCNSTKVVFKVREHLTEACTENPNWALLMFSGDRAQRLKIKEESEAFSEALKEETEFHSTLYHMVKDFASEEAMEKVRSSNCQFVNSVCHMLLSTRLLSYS
inactive: pictilisib -0.06 | [1] -0.175 | gandotinib 0.058 | bafetinib 0.953 | [2] 0.095

CEP128 (UniProt Q6ZU80)
active: [1] -1.2
inactive: pictilisib -0.123 | duvelisib -0.022 | gandotinib 0.331 | tozasertib 0.027 | bafetinib -0.043 | [2] 0.297 | dasatinib -0.168 | [5] 0.041

ATPSCKMT (UniProt Q6P4H8)
inactive: pictilisib -0.113 | crizotinib -0.039 | duvelisib -0.036 | tozasertib -0.219 | doramapimod 0.022 | bafetinib -0.034 | dasatinib 0.052 | [5] -0.021 | quisinostat 0.018 | [6] 0.001

CCP110 (UniProt O43303)
inactive: pictilisib -0.085 | crizotinib -0.006 | duvelisib 0.084 | tozasertib -0.009 | doramapimod 0.009 | bafetinib -0.053 | dasatinib 0.063 | [5] -0.01 | quisinostat -0.062 | [6] 0.107 | [7] 0.055

C3AR1 (UniProt Q16581)
Chain of UniProt Q16581 (Q16581 whole entry, looked up): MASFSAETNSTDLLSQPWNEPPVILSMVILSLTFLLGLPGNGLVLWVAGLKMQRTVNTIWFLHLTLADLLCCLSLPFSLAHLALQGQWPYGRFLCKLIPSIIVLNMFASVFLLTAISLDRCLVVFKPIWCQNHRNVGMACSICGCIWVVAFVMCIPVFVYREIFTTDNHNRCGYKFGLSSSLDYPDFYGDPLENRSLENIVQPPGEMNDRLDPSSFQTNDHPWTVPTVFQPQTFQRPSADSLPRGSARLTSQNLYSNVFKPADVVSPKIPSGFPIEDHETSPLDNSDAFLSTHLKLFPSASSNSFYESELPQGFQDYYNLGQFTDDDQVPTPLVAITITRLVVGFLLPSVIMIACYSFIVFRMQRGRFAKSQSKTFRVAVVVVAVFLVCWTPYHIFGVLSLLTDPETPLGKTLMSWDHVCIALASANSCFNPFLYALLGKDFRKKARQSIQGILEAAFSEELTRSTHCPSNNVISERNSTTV
inactive: pictilisib -0.023 | crizotinib 0.02 | [1] -0.025 | gandotinib 0.043 | doramapimod -0.01 | bafetinib 0.111 | [2] 0.099 | nilotinib -0.026 | [3] 0.286 | [4] -0.111 | quisinostat 0.065 | tipifarnib -0.036 | [6] -0.033

CCAR2 (UniProt G3V119)
inactive: lapatinib -0.12 | [8] -0.015

CDK16 isoform 2 (UniProt Q00536)
inactive: lapatinib 0.046 | crizotinib 0.063 | [1] -0.016 | duvelisib 0.043 | doramapimod 0.012 | bafetinib -0.007 | [2] -0.05 | nilotinib 0.043 | [3] 0.412 | dasatinib 0.033 | [5] -0.033 | quisinostat -0.044 | tipifarnib -0.01 | [6] -0.016 | [8] 0.081 | [7] -0.124
active: gandotinib 0.533 | [4] 0.433

B3GALT6 (UniProt Q96L58)
Chain of UniProt Q96L58 (Q96L58 whole entry, looked up): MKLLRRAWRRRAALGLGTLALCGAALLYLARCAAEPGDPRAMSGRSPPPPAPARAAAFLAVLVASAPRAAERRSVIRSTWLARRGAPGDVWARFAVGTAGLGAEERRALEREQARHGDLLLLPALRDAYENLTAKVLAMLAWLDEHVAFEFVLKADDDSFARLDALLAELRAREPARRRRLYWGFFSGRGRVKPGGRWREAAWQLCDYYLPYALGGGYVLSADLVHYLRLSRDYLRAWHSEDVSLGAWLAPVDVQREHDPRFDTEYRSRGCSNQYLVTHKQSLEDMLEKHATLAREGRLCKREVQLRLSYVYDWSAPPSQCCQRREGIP
inactive: pictilisib -0.047 | crizotinib -0.123 | duvelisib 0.045 | doramapimod 0.1 | bafetinib -0.066 | dasatinib -0.148 | [5] 0.233 | quisinostat -0.086 | [6] 0.137 | [7] -0.174

BRAF (UniProt P15056)
Chain of UniProt P15056 (P15056 whole entry, looked up): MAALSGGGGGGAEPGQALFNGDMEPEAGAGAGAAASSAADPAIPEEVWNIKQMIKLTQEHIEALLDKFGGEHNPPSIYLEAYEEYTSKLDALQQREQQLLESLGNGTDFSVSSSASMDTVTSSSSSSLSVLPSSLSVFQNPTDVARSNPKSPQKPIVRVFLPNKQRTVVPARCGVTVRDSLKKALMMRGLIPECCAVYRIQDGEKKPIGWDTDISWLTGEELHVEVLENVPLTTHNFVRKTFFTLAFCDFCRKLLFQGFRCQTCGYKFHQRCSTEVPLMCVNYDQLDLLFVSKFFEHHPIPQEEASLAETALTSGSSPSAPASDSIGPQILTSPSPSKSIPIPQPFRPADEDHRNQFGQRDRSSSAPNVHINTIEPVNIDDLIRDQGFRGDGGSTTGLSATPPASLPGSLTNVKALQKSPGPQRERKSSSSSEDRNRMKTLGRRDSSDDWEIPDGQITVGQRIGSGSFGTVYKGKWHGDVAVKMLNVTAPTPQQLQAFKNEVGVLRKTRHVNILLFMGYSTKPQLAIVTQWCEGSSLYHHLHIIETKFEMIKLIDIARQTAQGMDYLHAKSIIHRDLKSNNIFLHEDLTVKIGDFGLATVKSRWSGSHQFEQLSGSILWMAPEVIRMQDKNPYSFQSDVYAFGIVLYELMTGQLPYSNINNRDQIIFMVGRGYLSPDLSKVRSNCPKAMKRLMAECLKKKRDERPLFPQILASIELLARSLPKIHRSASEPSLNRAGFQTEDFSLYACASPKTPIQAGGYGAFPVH
active: bafetinib 0.64
inactive: pictilisib -0.025 | crizotinib -0.099 | [1] -0.086 | duvelisib 0.015 | gandotinib 0.014 | tozasertib -0.013 | [2] 0.065 | [3] 0.011 | [4] -0.043 | [5] 0.002 | quisinostat -0.173 | tipifarnib -0.006 | [6] 0.018 | [8] 0.007

CDCA8 (UniProt Q53HL2)
Chain of UniProt Q53HL2 (Q53HL2 whole entry, looked up): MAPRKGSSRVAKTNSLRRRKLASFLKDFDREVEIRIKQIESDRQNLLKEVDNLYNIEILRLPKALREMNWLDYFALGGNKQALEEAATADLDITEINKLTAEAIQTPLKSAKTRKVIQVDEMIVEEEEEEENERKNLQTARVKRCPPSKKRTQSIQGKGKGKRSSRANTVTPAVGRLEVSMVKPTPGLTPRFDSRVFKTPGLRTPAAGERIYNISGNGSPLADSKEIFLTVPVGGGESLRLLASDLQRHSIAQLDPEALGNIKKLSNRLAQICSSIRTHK
inactive: pictilisib 0.072 | [1] 0.319 | duvelisib 0.031 | gandotinib -0.031 | tozasertib -0.047 | bafetinib -0.217 | [2] -0.128 | nilotinib 0.03 | [3] -0.002 | dasatinib 0.012 | [4] -0.277 | [5] -0.011 | tipifarnib 0.046 | [7] -0.051

BRAF, A0A2R8Y8E0
inactive: tozasertib 0.035

BBS7 (UniProt Q8IWZ6)
active: [5] 0.489
inactive: crizotinib -0.036 | [1] 0.003 | duvelisib 0.039 | gandotinib 0.072 | tozasertib 0.021 | doramapimod 0.151 | [2] -0.119 | nilotinib -0.039 | [3] 0.065 | dasatinib -0.061 | [4] -0.03 | quisinostat 0.06 | tipifarnib -0.133 | [6] -0.044 | [7] 0.14

CEP57L1 (UniProt Q8IYX8)
Chain of UniProt Q8IYX8 (Q8IYX8 whole entry, looked up): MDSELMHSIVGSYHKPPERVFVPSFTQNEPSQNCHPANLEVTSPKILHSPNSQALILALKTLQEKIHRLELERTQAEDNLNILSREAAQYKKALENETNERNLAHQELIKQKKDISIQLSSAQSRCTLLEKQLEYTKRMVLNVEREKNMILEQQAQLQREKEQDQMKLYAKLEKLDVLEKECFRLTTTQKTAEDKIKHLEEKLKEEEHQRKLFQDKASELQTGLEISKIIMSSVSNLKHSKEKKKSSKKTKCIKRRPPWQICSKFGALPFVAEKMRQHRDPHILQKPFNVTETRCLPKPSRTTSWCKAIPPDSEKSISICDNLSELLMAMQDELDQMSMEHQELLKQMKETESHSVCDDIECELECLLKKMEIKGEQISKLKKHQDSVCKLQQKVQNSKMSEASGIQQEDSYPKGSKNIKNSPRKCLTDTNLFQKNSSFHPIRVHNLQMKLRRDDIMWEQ
inactive: pictilisib 0.076 | crizotinib 0.056 | [1] -0.039 | duvelisib -0.004 | gandotinib -0.022 | tozasertib -0.07 | doramapimod 0.05 | bafetinib -0.184 | [2] 0.073 | nilotinib 0.246 | [3] -0.129 | dasatinib 0 | [4] -0.014 | [5] 0.34 | quisinostat -0.101 | tipifarnib -0.015 | [6] 0.041 | [7] 0.031
